Screening data from PubChem BioAssay.
RBX1-CUL1 inh: blocks human RBX1-Cullin-1 di-ubiquitin formation | P62877+Q13616 | in vitro K48 di-Ub FRET, acceptor:donor ratio, 45 min | inhibition, % at 10 µM | hit rate 0.6% among 140,000; in the data active means inhibition above about 25%
Target sequence (P62877 whole entry, looked up): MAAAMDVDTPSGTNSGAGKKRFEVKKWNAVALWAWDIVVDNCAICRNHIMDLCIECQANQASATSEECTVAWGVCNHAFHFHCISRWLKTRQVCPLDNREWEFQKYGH
Target sequence (Q13616 whole entry, looked up): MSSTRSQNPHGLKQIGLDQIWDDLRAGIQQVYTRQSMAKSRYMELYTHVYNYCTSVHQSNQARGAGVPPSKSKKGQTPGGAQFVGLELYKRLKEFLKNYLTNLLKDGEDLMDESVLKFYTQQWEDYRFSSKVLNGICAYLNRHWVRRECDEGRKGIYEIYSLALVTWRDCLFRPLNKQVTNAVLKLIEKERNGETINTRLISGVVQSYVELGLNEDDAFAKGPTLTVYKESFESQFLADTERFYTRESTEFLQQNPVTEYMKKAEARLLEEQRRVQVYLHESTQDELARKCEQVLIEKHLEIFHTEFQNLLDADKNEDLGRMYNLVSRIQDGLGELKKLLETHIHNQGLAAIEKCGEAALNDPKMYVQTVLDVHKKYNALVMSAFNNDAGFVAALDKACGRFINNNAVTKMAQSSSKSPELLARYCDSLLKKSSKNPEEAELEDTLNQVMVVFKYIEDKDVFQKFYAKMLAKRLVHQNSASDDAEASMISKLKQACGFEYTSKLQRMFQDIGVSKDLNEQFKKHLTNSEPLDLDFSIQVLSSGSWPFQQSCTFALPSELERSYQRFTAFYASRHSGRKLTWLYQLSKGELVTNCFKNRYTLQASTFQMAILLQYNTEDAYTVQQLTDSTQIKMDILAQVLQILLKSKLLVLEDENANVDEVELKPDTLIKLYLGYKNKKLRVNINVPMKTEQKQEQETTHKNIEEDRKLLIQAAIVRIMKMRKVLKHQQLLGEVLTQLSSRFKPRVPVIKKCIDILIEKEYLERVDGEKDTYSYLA
Hits are given with their value. Many of the other results were omitted from the sample, so hits are more common in it than they were.

Screening Cc1ccc(N2C(=O)/C(=C/c3cn(CC(=O)O)c4ccccc34)C(=O)NC2=S)c(C)c1 returned RBX1-CUL1 inh 54.3.
`CN=C1CC=C(Br)C=C(C(=O)/C=C/c2ccc3c(c2)OCO3)C1=O` gave RBX1-CUL1 inh inactive.
`C=CCc1c(C)nc2cc(-c3ccc(Cl)cc3)[nH]n2c1=O` gave RBX1-CUL1 inh inactive.
`Cc1[nH]c2ccccc2c1C1c2cc([N+](=O)[O-])ccc2OC2(N3CCOCC3)CCCCC12` (stereo not drawn) gave RBX1-CUL1 inh inactive.
For Cc1ccc(OCCCCCN2CCNCC2)cc1 the results were RBX1-CUL1 inh inactive.
Screening Nc1cnc(Br)cc1Br returned RBX1-CUL1 inh inactive.
`COc1cc(/C=C2\C(=O)NN(c3ccc(C)cc3)C2=O)cc(Br)c1O` gave RBX1-CUL1 inh inactive.
CCN=C1CC=CC=C(C(=O)/C=C/c2ccc3c(c2)OCO3)C1=O was read as RBX1-CUL1 inh inactive.
Screening O=C1NN(c2ccccc2)C(=O)/C1=C/c1cc(Br)ccc1OCc1ccc(Cl)c(Cl)c1 returned RBX1-CUL1 inh 72.3.
For Cc1ccc(C(=O)O)cc1-c1ccc(/C=C2\SC(=O)N(Cc3ccccc3F)C2=O)o1 the results were RBX1-CUL1 inh 50.
Screening Cc1ccc(/C=C2/C(=O)N(C)C(=S)N2C)s1 returned RBX1-CUL1 inh inactive.
Screening O=C(NC1CC1)C1CCN(Cc2ccccc2Cl)CC1 returned RBX1-CUL1 inh inactive.
For COc1cc(CNC(C)(C)C)ccc1OCC(O)CN1CCCC1 (stereo not drawn) the results were RBX1-CUL1 inh 99.2.
Screening COc1ccc(-c2cnnc(NCCCN3CCCCC3CO)n2)cc1 (stereo not drawn) returned RBX1-CUL1 inh inactive.
For COc1ccc(CNc2nc3c(-c4cccc(F)c4)nnn3c3ccccc23)cc1 the results were RBX1-CUL1 inh inactive.
For COC(=O)c1cccc(-c2ccc(/C=C3/C(=O)NN(c4cccc(Cl)c4)C3=O)o2)c1 the results were RBX1-CUL1 inh inactive.
`COc1ccc(-c2cnnc(NCC3CCCO3)n2)c(OC)c1` (stereo not drawn) gave RBX1-CUL1 inh inactive.
For COC(=O)c1ccc(/C=C/C(=O)c2ccc3c(c2)OCCO3)cc1 the results were RBX1-CUL1 inh inactive.
`CC1=NN(c2ccc(S(N)(=O)=O)cc2)C(=O)/C1=C\c1ccc(N(C)C)c(Br)c1` gave RBX1-CUL1 inh 68.
`CC12c3ccccc3C(c3ccccc31)C1C(=O)N(c3ccc(Cl)c(F)c3)C(=O)C12` (stereo not drawn) gave RBX1-CUL1 inh inactive.
Cc1cnc(N2CC(n3cccn3)C2)nc1-c1cnn(C)c1 was read as RBX1-CUL1 inh inactive.
`Cc1cccc(N2NC(=O)/C(=C/c3ccc(-c4ccc(Cl)c(C(=O)O)c4)o3)C2=O)c1` gave RBX1-CUL1 inh inactive.
CC(=O)N1CCN(C(=O)c2ccc(S(=O)(=O)N3CCCC3)cc2)CC1 was read as RBX1-CUL1 inh inactive.
Screening c1ccc(C[n+]2cccc3c2CCCC3)nc1 returned RBX1-CUL1 inh 44.9.
`CCOCC(=O)Nc1nnc(CC)s1` gave RBX1-CUL1 inh inactive.
For O=C(c1ccccc1)c1coc2cc(Br)c(O)c(Br)c12 the results were RBX1-CUL1 inh inactive.
For CC1=NC2=C(C(=O)CC(C)(C)C2)C(c2ccc(Br)s2)C1C(=O)Nc1ccccn1 (stereo not drawn) the results were RBX1-CUL1 inh inactive.
For Cc1ccc(N2C(=O)/C(=C/c3cc(C)n(C(C)C)c3C)C(=O)NC2=S)c(C)c1 the results were RBX1-CUL1 inh inactive.
`COc1ccc(CN2C(=O)CC(N3CCN(C4CC(=O)N(Cc5ccc(OC)cc5)C4=O)CC3)C2=O)cc1` (stereo not drawn) gave RBX1-CUL1 inh inactive.
`CCCN1C(=O)/C(=C\c2ccc(-c3cc(C(=O)O)ccc3C)o2)C(=O)N(c2ccccc2)C1=S` gave RBX1-CUL1 inh 45.
Screening COCc1ccc(CN2CCc3c(C(=O)N4CCCCC4C(=O)OC)c(OC)cc(=O)n3CC2)o1 (stereo not drawn) returned RBX1-CUL1 inh inactive.
Cc1ccnc(NS(=O)(=O)c2ccc(F)c(F)c2)c1 was read as RBX1-CUL1 inh inactive.
For CCOC(=O)c1cnn(-c2cc(OC)nc(-c3ccccc3)n2)c1C the results were RBX1-CUL1 inh inactive.
`O=C(c1cnc2sc3c(n2c1=O)CCCC3)N1CCOCC1` gave RBX1-CUL1 inh inactive.
Screening CCN1CC=C2C(C#N)C(=N)C(C#N)(C#N)C(c3cccc(F)c3)C2C1 (stereo not drawn) returned RBX1-CUL1 inh 47.
`O=C1/C(=C\c2cnn(-c3ccccc3)c2)CCC/C1=C/c1cnn(-c2ccccc2)c1` gave RBX1-CUL1 inh inactive.
O=C1C(=O)N(c2nnc(SCc3ccc(Cl)cc3)s2)C(c2cccc(O)c2)C1C(=O)c1cc2ccccc2o1 (stereo not drawn) was read as RBX1-CUL1 inh inactive.
CS(=O)(=O)N(CCC#N)Cc1ccc(C=C2C(=O)c3ccccc3C2=O)o1 was read as RBX1-CUL1 inh inactive.
Screening COc1ccc(N=C2SC(=Nc3ccccc3)C(=Nc3ccccc3)N2c2ccc(OC)cc2)cc1 returned RBX1-CUL1 inh inactive.
Screening CCN1CC=C2C(C#N)C(=N)C(C#N)(C#N)C(c3ccc(SC)cc3)C2C1 (stereo not drawn) returned RBX1-CUL1 inh 68.
Screening CC1=NC(=O)NC(c2ccc(Br)cc2)C1C(=O)OC(C)(C)C (stereo not drawn) returned RBX1-CUL1 inh inactive.
`O=C(Oc1c(Cl)cc(Cl)c2cccnc12)c1ccc(-c2cccc([N+](=O)[O-])c2)o1` gave RBX1-CUL1 inh inactive.
Screening CCOC(=O)c1ccc(-c2ccc(/C=C3/C(=O)NN(c4ccc(C)cc4)C3=O)o2)cc1 returned RBX1-CUL1 inh inactive.
Screening O=C(NCCC1=CCCCC1)c1ccccc1Cl returned RBX1-CUL1 inh inactive.
`CCC(NC(=O)c1ccccc1C)c1ccccc1` (stereo not drawn) gave RBX1-CUL1 inh inactive.
Screening O=C1S/C(=C\c2ccc(Cl)cc2)C(=O)N1Cc1ccccc1 returned RBX1-CUL1 inh inactive.
Screening CCN(CC)c1ccc(/C=C2\N=C(c3ccccc3)OC2=O)cc1 returned RBX1-CUL1 inh 32.
`O=C1C(Cl)=C(Cl)C(=O)C(CCNc2ncccn2)=C1Cl` gave RBX1-CUL1 inh 98.
OC(CNC1CC1)Cn1c2ccccc2c2ccccc21 (stereo not drawn) was read as RBX1-CUL1 inh inactive.
`COc1cccc(C(=S)NCCO)c1` gave RBX1-CUL1 inh inactive.
Screening COc1cccc(-c2cnc(-c3ccncc3)nc2C2CCN(Cc3ccc(N(C)C)cc3)CC2)c1 returned RBX1-CUL1 inh inactive.
O=c1c(Cl)cc(Cl)nn1-c1ccccc1 was read as RBX1-CUL1 inh inactive.
COC(=O)c1ccc(C(=O)OC)c(NC(=O)CN(C)C)c1 was read as RBX1-CUL1 inh 50.8.
Screening Cc1ccc(N2NC(=O)/C(=C/c3ccccc3OCc3ccccc3)C2=O)cc1 returned RBX1-CUL1 inh inactive.
Screening c1cnc(Sc2ccc(CN3CCc4[nH]nc(C5CCC5)c4C3)o2)nc1 returned RBX1-CUL1 inh inactive.
Screening Cc1c(CC(=O)NCc2ccon2)c2c(n1CC1CCCO1)CCCC2=O (stereo not drawn) returned RBX1-CUL1 inh inactive.
Screening Cc1cc(Cl)ccc1OCCCCCN1CCNCC1 returned RBX1-CUL1 inh inactive.
Screening CN(C)c1ccc(-n2cccc2/C=C2\C(=O)NC(=S)N(c3ccc(Br)cc3)C2=O)cc1 returned RBX1-CUL1 inh inactive.
`CN1CCN(C(=O)c2c(NC(=O)c3ccccc3)sc3c2CCCC3)CC1` gave RBX1-CUL1 inh inactive.
For Cc1ccccc1-n1ncc(SCc2ccccc2)c(Cl)c1=O the results were RBX1-CUL1 inh inactive.
